Laboratory results: PubChem BioAssay (NCI)
Compounds without any hit were thinned out: in the full panel of roughly 83,000, 20% have a hit.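 Cell lines were cultured in 96-well plates, exposed to a single compound concentration, and assessed for percent growth 48 hours later.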 Values without a mark were called inactive. Calls of active or inactive are those of the source. How the source made its calls: active means growth percent below 10; inactive means the rest.

What was measured:
Test in all cases: NCI-60 one-dose screen, 48 h (100 = growth as untreated, 0 = no growth, -100 = all killed)
Conditions in all cases: 10 µM unless noted
[1] = tested on: DU-145 prostate
[2] = tested on: K-562 leukemia
[3] = tested on: MALME-3M melanoma
[4] = tested on: MDA-MB-231 breast
[5] = tested on: RXF 393 renal
[6] = tested on: SF-268 CNS
[7] = tested on: SF-295 CNS
[8] = tested on: SF-539 CNS
[9] = tested on: UACC-257 melanoma
[10] = tested on: M14 melanoma
[11] = tested on: HCT-15 colon
[12] = tested on: HT29 colon
[13] = tested on: SNB-75 CNS
[14] = tested on: SNB-19 CNS
[15] = tested on: U251 CNS
[16] = tested on: PC-3 prostate
[17] = tested on: SK-MEL-5 melanoma
[18] = tested on: UACC-62 melanoma
[19] = tested on: LOX IMVI melanoma
[20] = tested on: SK-MEL-28 melanoma

Compound	growth [1]	growth [2]	growth [3]	growth [4] [%]	growth [5]	growth [6] [%]	growth [7] [%]	growth [8]	growth [9]	growth [10]	growth [11]	growth [12]	growth [13]	growth [14]	growth [15]	growth [16] [%]	growth [17]	growth [18]	growth [19]	growth [20]
C=C(c1ccc(OC)c(/C=C/C(=O)c2cc(OC)c(OC)c(OC)c2)c1)c1cc(OC)c(OC)c(OC)c1	15.6%	12.7%	-6.73% (active)	30.4	-68.5% (active)	21.7	30.5	-84.7% (active)	2.85% (active)	4.85% (active)	-21.6% (active)	0.495% (active)	49.8%	-3.73% (active)	-49.3% (active)	31.5	-69.3% (active)	-70% (active)	-87.3% (active)	-77.3% (active)
O=C(Nc1ncc(Cc2ccc(Cl)cc2)s1)c1ccc2c(c1)OCCO2	16.6%	8.41% (active)	57.8%	10.9	3.74% (active)	42.9	11.7	-4.99% (active)	44.1%	17.3%	8.98% (active)	7.68% (active)	23%	43.4%	17.6%	30.3	-21.3% (active)	45.8%	31.3%	76.2%
Cc1cc2nc(C(Cl)Cl)nc(-c3ccccc3)n2n1	-6.97% (active)	66.4%	113%	62.7	9.08% (active)	77.8	55.7	76.7%	93%	73.3%	41.2%	12.6%	-4.36% (active)	62.7%	36%	65.1	94.4%	88.9%	75.1%	85.1%
COc1ccc(Cn2cc(C(=O)N=Nc3c(O)[nH]c4ccc(Br)cc34)nn2)cc1	93.7%	88.1%	-89.9% (active)	108	99.8%	94.1	95.8	104%	102%	111%	105%	88.5%	112%	97.3%	105%	99.8	98.3%	97.2%	107%	115%
